Laboratory results as given in ChEMBL document CHEMBL1157539, “Thousands of chemical starting points for antimalarial lead identification” (Nature, 2010).

Legend:
Format in all cases: functional
Plasmodium falciparum [1] = test: GSK_TCMDC: Inhibition of Plasmodium falciparum 3D7 in whole red blood cells, using parasite LDH activity as an index of growth. Test compounds present at 2uM
Plasmodium falciparum [2] = test: GSK_TCMDC: Inhibition of Plasmodium falciparum Dd2 in whole red blood cells, using parasite LDH activity as an index of growth. Test compounds present at 2uM
HepG2 = test: GSK_TCMDC: Percent inhibition of human HepG2 cell line. Test compounds present at 10uM.

SMILES	Inhibition (Plasmodium falciparum [1]) [%]	Inhibition (Plasmodium falciparum [2]) [%]	Inhibition (HepG2) [%]
Cc1ccccc1Cc1cccc(/N=C(\N)Nc2ccc(Cl)cc2)n1	91	56	48
CCCCCNc1ccnc2cc(Cl)ccc12	97	99	12
CCC(CC)n1cc2c(ccc3nc(N)nc(N)c32)n1	91	0	61
COc1cc2nc(NCc3nc4ccccc4[nH]3)nc(N)c2cc1OC.Cl	97	10	3
Cc1cc(Nc2ccc(C)c(Cl)c2)n2nc(C(F)(F)F)nc2n1	98	97	2
CCn1c(C)c(C)c2cc(C(=O)Nc3ccon3)ccc21	95	93	3
CN(C)CCN(C)Cc1ccc(-c2ccc(NC(=O)c3cccc(C#N)c3)cc2)cc1.O=C(O)C(F)(F)F	89	49	20
COc1nc2c(CCN3CC[C@@H](NCc4cc(C#N)c5c(c4)CCO5)[C@@H](O)C3)ccnc2cc1F.Cl	92	35	21
O=C(Nc1cccc(N2CCC(NCc3cnn(-c4cccc(F)c4)c3)CC2)c1)c1ccncc1	84	40	50
CC(C)CN1CCN(c2nc(C#N)c3c(c2C(=S)NC2CCCCC2)CC(C)(C)OC3)CC1	100	99	0
NCC1CCCN1Cc1ccc(-c2cccc(-c3nc4cc(F)ccc4[nH]3)c2)cc1.O=C(O)C(F)(F)F (centres undefined)	100	31	38
CN1CCC(NCc2ccc(-c3cccc(S(=O)(=O)NCCc4ccccn4)c3)cc2)CC1.O=C(O)C(F)(F)F	84	0	42
CCN1CCN(c2cc(C)c3cc(NC(=O)c4ccc([N+](=O)[O-])c(C)c4)ccc3n2)CC1	92	39	8
COc1ccc(C(=O)CCc2ccc(O)cc2)cc1	96	90	0
CO/C(=C\C=C/c1cc2cc(Cl)c(Cl)cc2[nH]1)C(=O)NC1CC(C)(C)N(C)C(C)(C)C1	93	34	65
O=C(O)C(F)(F)F.c1ccc(CNCc2cccc(-c3cccc(-c4nc5ccccc5[nH]4)c3)c2)cc1	100	38	12
Cl.Nc1c2c(nc3ccc(C(=O)Nc4cc(I)c(O)c(I)c4)cc13)CCCC2	96	64	14
Cc1cc(CN2CC[C@H](NC(=O)c3ccc(Cl)c(Cl)c3)C2)ccc1OCCN1CCNCC1.O=C(O)C(F)(F)F	94	1	15
COc1ccc(F)cc1-c1cccc(CNC2CCN(CC3Cn4c(=O)ccc5ccc(F)c3c54)CC2)c1.O=C(O)C(F)(F)F (centres undefined)	100	27	46
O=C(/C=C/c1ccc(Cl)c(Cl)c1)NCCCCCN1CCC(c2cn[nH]c2-c2ccccc2)CC1	85	0	28

SMILES	Inhibition (Plasmodium falciparum [1]) [%]	Inhibition (Plasmodium falciparum [2]) [%]	Inhibition (HepG2) [%]
Cc1ccc(NC(=O)c2ccc(CN3CCCN(Cc4cccc(Cl)c4)CC3)cc2)cc1C.O=C(O)C(F)(F)F	84	18	41
Cl.Clc1ccc(OCc2ccccc2)c(Cc2ccc(-c3nc4cnccc4[nH]3)o2)c1	99	6	2
O=[N+]([O-])c1cccc(-n2nc(NCc3ccc(Cl)cc3)nc2-c2ccc(F)c(C(F)(F)F)c2)c1	98	93	6
Br.CC(CCON1C(N)=NC(N)=NC1(C)C)c1ccc(Cl)cc1 (centres undefined)	93	97	64
CCC(CC)N1CCN(CC(=O)Nc2ccc([N+](=O)[O-])cc2C(=O)Nc2cccc(OC)c2)CC1	100	35	35
CC(C)(C)OC(=O)/C=C(\C(=O)OCc1ccc([N+](=O)[O-])cc1)c1csc(NC(c2ccccc2)(c2ccccc2)c2ccccc2)n1	96	97	2
Nc1cc(/C=C/c2ccc([N+](=O)[O-])s2)nc2ccccc12	98	48	89
CC(C)Sc1nncc(-c2cnnc(SC(C)C)n2)n1	100	100	0
COc1ccc(CNCc2ccccc2)cc1-c1ccc(S(=O)(=O)NCCN2CCCC2)s1.O=C(O)C(F)(F)F	100	62	32
Cc1ccc(NC(C)C(=O)Nc2ccccc2)cc1S(=O)(=O)N1CCCCCC1 (centres undefined)	99	97	12
Cl.Cn1ncc2c3c(CCN4CCC(NCc5cc6c(cn5)OCC6)CC4)c(Cl)cnc3ccc21	94	0	4
Cc1nc2ccc3ccc(CNc4ccc5c(c4)CN([C@@H](CCC(=O)O)C(=O)O)C5=O)cc3c2c(=O)[nH]1 [OSI-7904]	94	95	41
COc1ccc(CNCC(C)(C)c2nc(-c3ccc(Cl)c(O)c3)c(-c3ccncc3)[nH]2)cc1.Cl	100	99	76
Cc1cc(NC(=O)c2coc3cc(F)c(N4CC(C)N(C)C(C)C4)cc23)cnc1-c1ccc(C#N)cc1.Cl (centres undefined)	99	71	35
O=C(NC1c2ccccc2Oc2ccccc21)c1ccccc1O	95	0	0
CN1CCCN(Cc2ccc(-c3cccc(NC(=O)c4cccc(F)c4)c3)cc2)CC1.O=C(O)C(F)(F)F	91	12	28
N#Cc1cncc(-c2nc3c(N4CCC(Cc5ccccc5)CC4)cccc3n2CCNCc2ccccc2)c1.O=C(O)C(F)(F)F	99	99	2
O=C(/C=C/c1ccc(Cl)c(Cl)c1)NCCCCCN1CCC(NC(=O)Nc2ccccc2F)CC1	95	25	14
Cl.c1ccc(-c2cc(NCCCCNc3cc(-c4ccccc4)nc4ccccc34)c3ccccc3n2)cc1	100	97	70
Cl.O=C(CCc1ccccc1)N[C@H](Cc1c[nH]c2ccccc12)C(=O)N1CCC(NCc2ccc3c(c2)Cc2ccccc2-3)CC1	92	8	53

SMILES	Inhibition (Plasmodium falciparum [1]) [%]	Inhibition (Plasmodium falciparum [2]) [%]	Inhibition (HepG2) [%]
O=C(O)C(F)(F)F.O=S(=O)(NCCN1CCCC1)c1cccc(-c2ccccc2CNC2Cc3ccccc3C2)c1	99	76	35
Cn1nccc1C(=O)NCCNCc1cccc(-c2ccc(-c3nc4ccccc4[nH]3)cc2)c1.O=C(O)C(F)(F)F	100	98	19
N[C@@H](Cc1ccc(O)cc1)C(=O)NC(c1ccccc1)c1c(O)ccc2ccccc12.O=C(O)C(F)(F)F (some centres undefined)	95	95	6
O=C(NC1CCN(Cc2ccccc2O)C1)c1ccc(-c2ccccc2)cc1.O=C(O)C(F)(F)F (centres undefined)	99	25	0
COc1ccc(C2CC(=O)C3=C(C2)NC(C)=C(C(=O)OC(C)C)C3c2cccc(O)c2)cc1OC (centres undefined)	100	85	0
O=C1C(=Cc2c(O)ccc3ccccc23)SC(=NCc2ccccc2)N1Cc1ccccc1	98	98	0
Nc1nc(N)c2c(CCc3ccc4ccccc4c3)cccc2n1	100	6	56
CC(Oc1ccc(Cl)cc1)C(=O)N(C)C1CCN(CCCCCNC(=O)/C=C/c2ccc(Cl)c(Cl)c2)CC1 (centres undefined)	85	10	61
O=C(/C=C/c1c(Cl)cccc1Cl)NC1CCC(CN2CCC(Cc3cc4ccccc4[nH]3)CC2)CC1 (centres undefined)	91	17	97
O=C(Cc1ccccc1)NC(Nc1ccc([N+](=O)[O-])cc1)C(Cl)(Cl)Cl (centres undefined)	99	100	21
COc1cc(CNC[C@@H](O)[C@H](Cc2ccccc2)NC(=O)c2cc(C3CCCC3)cc(N3CCCCS3(=O)=O)c2)cc(OC)c1.Cl	98	96	16
N#Cc1cc(C(=O)Nc2ccccc2)c(N)nc1SCC(=O)NC(c1ccccc1)c1cccs1 (centres undefined)	98	100	34
Cc1ccc(O)c(Nc2c3c(c(C#N)c4nc5ccccc5n24)CCC3)c1	85	2	7
CCN1CCN(c2cc(C)c3cc(NC(=O)c4cccc([N+](=O)[O-])c4)ccc3n2)CC1	99	73	74
CCOc1ccc2nc(NC(=O)c3csnn3)sc2c1	100	98	6
Cc1cccc(C)c1OC(=O)C(C)C(O)C1(Sc2ccccc2)CCN(C)CC1 (centres undefined)	98	92	23
COc1ccc(C2CCN(CCCCNC(=O)c3ccc(NC(=O)c4ccc(Cl)cc4)cc3)CC2)c(C)c1.Cl	98	35	22
Cc1nc(C)c(-c2ccc(Cl)cc2Cl)c(O)c1Br	87	57	3
